Reference: PubChem BioAssay (NCI)
The panel holds about 79,000 compounds, 15% with a hit somewhere; the sample as a whole holds those more often. A number with no mark means an inactive call. Calls of active or inactive are those of the source. Cut-off read from the data, not from the text of the source: active = growth inhibition above about 70%; inactive = the rest.

Key:
[1] = NCI Yeast Anticancer Drug Screen. Data for the rad50 strain (AID 155);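 note: 0% = growth of vehicle-only cultures of the same strain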; conditions: S. cerevisiae rad50 strain growth inhibition, active compounds read high
In short: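 Vehicle-treated cultures provide the reference for the growth inhibition reported for compound-exposed, repair-deficient yeast.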

[2] = NCI Yeast Anticancer Drug Screen. Data for the mec2-1 strain (AID 157); conditions: S. cerevisiae mec2-1 strain, active compounds read high
In short: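 mec2-1 yeast strain, carrying an alteration in DNA damage repair or cell cycle control, was exposed to compounds; growth inhibition was measured relative to vehicle-treated controls.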

[3] = NCI Yeast Anticancer Drug Screen. Data for the sgs1 mgt1 strain (AID 161);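 note: 0% = growth of cultures given vehicle only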; conditions: S. cerevisiae sgs1 mgt1 strain, active compounds read high
In short: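 Compounds are added to genetically altered yeast, and growth is compared with cultures given vehicle alone to give percent inhibition.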

[4] = NCI Yeast Anticancer Drug Screen. Data for the cln2 rad14 strain (AID 165);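 note: 0% = growth equal to vehicle treated cultures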; conditions: S. cerevisiae cln2 rad14 strain, active compounds read high
In short: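 Yeast carrying cln2 and rad14 alterations (cell cycle control and DNA damage repair) were exposed to compounds. Growth inhibition was measured against vehicle-treated controls.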

[5] = NCI Yeast Anticancer Drug Screen. Data for the bub3 strain (AID 167); conditions: S. cerevisiae bub3 mutant strain, active compounds read high
In short: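 Mutant yeast screening strain plus compound; vehicle-treated cultures serve as the 0% inhibition reference.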

[6] = NCI Yeast Anticancer Drug Screen. Data for the mlh1 rad18 strain (AID 175); conditions: S. cerevisiae mlh1 rad18 strain growth inhibition, active compounds read high
In short: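 Growth inhibition of the yeast strain was measured after compound exposure and expressed relative to vehicle-treated controls. The strain carries defined defects in DNA damage repair.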

[7] = at 5.0 µM (retest, dose inferred, filed as 0.5)
[8] = at 50.0 µM (retest, dose inferred, filed as 5.0)

Row | Structure (SMILES) | growth inhibition [1, 7] | growth inhibition [1, 8] | growth inhibition ([1]; at 50.0 µM) | growth inhibition [2, 7] | growth inhibition [2, 8] | growth inhibition ([2]; at 50.0 µM) | growth inhibition [3, 7] | growth inhibition [3, 8] | growth inhibition ([3]; at 50.0 µM) | growth inhibition [4, 7] | growth inhibition [4, 8] | growth inhibition ([4]; at 50.0 µM) | growth inhibition [5, 7] | growth inhibition [5, 8] | growth inhibition ([5]; at 50.0 µM) | growth inhibition [6, 7] | growth inhibition [6, 8] | growth inhibition ([6]; at 50.0 µM)
1 | COc1ccc(/C=C2\CCC(CN(C)C)C2=O)cc1 (configuration not stated) | 19% | 89% (active) | 93.8% (active) | 19% | 99% (active) | 93.3% (active) | 33% | 99% (active) | 93.2% (active) | 27% | 48% | 91.8% (active) | 36% | 99% (active) | 92.6% (active) | 24% | 98% (active) | 88.8% (active)
2 | Nc1nc2nc(I)[nH]c2c(=O)[nH]1 | -4% | -4% | 4.8% | -13% | -16% | -2.5% | 10% | 9% | -5.25% | -8% | -4% | 30.3% | -7% | 3% | 31.6% | -9% | -2% | 10.9%
3 | Cc1c2cc[n+](C)cc2c(C)c2c1sc1ccccc12 | 21% | 97% (active) | 39.4% | -2% | 98% (active) | 91.2% (active) | 18% | 99% (active) | 90.8% (active) | 4% | 97% (active) | 91.5% (active) | 16% | 99% (active) | 92.7% (active) | 8% | 97% (active) | 91.5% (active)
4 | Cc1cc(N2C(=O)CSC2=S)ccc1Cl | -3% | 1% | 61.1% | -4% | -2% | 21.9% | -2% | 8% | 79.2% (active) | -2% | -17% | 12.8% | -6% | -1% | 7.95% | -6% | 0% | 51.2%
5 | CCCCCCCCC1CCNCC1 | 39% | 28% | 85.5% (active) | -6% | 47% | 87.7% (active) | 26% | 71% (active) | 92.2% (active) | 33% | 38% | 72.5% (active) | 36% | 62% | 90.3% (active) | 20% | 23% | 89.8% (active)
6 | O=C(Nc1ccccc1)c1ccc(Cl)cc1Cl | -15% | -21% | 1.35% | -9% | -4% | 1.85% | -2% | 7% | -3.15% | 31% | -50% | -7.95% | 4% | -34% | 8.75% | -6% | -8% | 8.05%
7 | CCOC(=O)[C@]12CCC[C@@]1(O)NC(=O)c1cnccc12 | 33% | 99% (active) | 97.3% (active) | 13% | 99% (active) | 97.7% (active) | 15% | 98% (active) | 97.4% (active) | -1% | 7% | 91.2% (active) | -2% | 9% | 96.9% (active) | 0% | 97% (active) | 97.3% (active)
8 | Cc1ccc2c(ccc3c[n+]4c5ccccc5ccc4n32)c1 | 96% (active) | 99% (active) | 99.4% (active) | 92% (active) | 99% (active) | 99.5% (active) | 95% (active) | 100% (active) | 98.7% (active) | 94% (active) | 99% (active) | 97.3% (active) | 93% (active) | 99% (active) | 99.3% (active) | 95% (active) | 99% (active) | 99.2% (active)
9 | C#CC(C)(C)Nc1c2ccccc2nc2ccccc12 | 7% | 98% (active) | 98.2% (active) | 2% | 97% (active) | 94.6% (active) | -1% | 98% (active) | 98.8% (active) | 0% | 94% (active) | 93.7% (active) | -2% | 98% (active) | 97.5% (active) | 11% | 98% (active) | 98.7% (active)
10 | O=C(O)c1c(Cl)c(Cl)c(Cl)c(Cl)c1-c1c2cc(I)c(=O)c(I)c-2oc2c(I)c(O)c(I)cc12 | 75% (active) | 98% (active) | 91.3% (active) | 99% (active) | 99% (active) | 92.1% (active) | 82% (active) | 98% (active) | 91.6% (active) | 98% (active) | 97% (active) | 90.2% (active) | 98% (active) | 98% (active) | 91.4% (active) | 97% (active) | 97% (active) | 91.2% (active)
11 | OCC(O)C(O)C(O)C(O)C(O)C(/C=N/Nc1ccccc1)=N/Nc1ccccc1 (configuration not stated) | -1% | 81% (active) | 55.2% | -2% | 95% (active) | 29.2% | 0% | 50% | 35.2% | 0% | 71% (active) | 31.1% | 18% | 95% (active) | 56% | 8% | 92% (active) | 66.1%
12 | CCCCCCCCSCc1ccc(N)cc1 | 23% | 97% (active) | 89.7% (active) | 12% | 98% (active) | 91.4% (active) | 37% | 98% (active) | 90.5% (active) | 39% | 98% (active) | 89.5% (active) | 51% | 98% (active) | 89% (active) | 20% | 97% (active) | 89.6% (active)
13 | Cc1ccc(N=C=C(c2ccccc2)c2ccccc2)cc1 | 12% | 46% | 67.5% | 26% | 39% | 59.3% | 17% | 70% (active) | 65.8% | 9% | 35% | 48% | 28% | 58% | 67.2% | 30% | 77% (active) | 71.2% (active)
14 | COc1cc(/C=C(/C)C[N+](=O)[O-])ccc1O | 54% | 99% (active) | 99.5% (active) | 23% | 99% (active) | 99.8% (active) | 15% | 93% (active) | 99.8% (active) | 13% | 99% (active) | 98.8% (active) | 36% | 99% (active) | 98.8% (active) | 25% | 99% (active) | 99.5% (active)
15 | CCOC(=O)c1c(C)[nH]c(CO)c1C | -1% | 14% | 28.1% | 6% | 20% | 38% | 2% | 24% | 43.1% | 4% | 0% | 31.8% | 4% | 8% | 34% | -1% | 13% | 65.5%
16 | COc1ccc2c(c1)[n+]([O-])c(-c1ccccc1)c(N)[n+]2[O-] | 47% | 98% (active) | 99.2% (active) | 40% | 99% (active) | 99.3% (active) | 73% (active) | 97% (active) | 99.2% (active) | 67% | 98% (active) | 98.8% (active) | 87% (active) | 99% (active) | 99.2% (active) | 82% (active) | 99% (active) | 99% (active)
17 | CCCCCCC(=O)CC(SCCN)c1ccccc1Cl (configuration not stated) | 9% | 52% | 99.2% (active) | -5% | 56% | 99.4% (active) | -12% | 48% | 99.2% (active) | 12% | 99% (active) | 98.3% (active) | -5% | 99% (active) | 98.9% (active) | 1% | 55% | 98.8% (active)
18 | CCOc1ccc2c(c1)[n+]([O-])c(-c1ccc(Cl)cc1)c(N)[n+]2[O-] | 24% | 99% (active) | 99.2% (active) | 23% | 99% (active) | 98.2% (active) | 50% | 100% (active) | 99.3% (active) | 34% | 98% (active) | 98.8% (active) | 63% | 99% (active) | 99.2% (active) | 68% | 99% (active) | 98.8% (active)
19 | O=c1[nH]c2c([N+](=O)[O-])cc(Cl)cc2nc1/C=C(\O)c1ccccc1 | 17% | 81% (active) | 49.6% | -3% | 65% | 4.65% | 7% | 63% | 66.8% | 4% | 59% | 45.4% | 16% | 77% (active) | -2.5% | -9% | 80% (active) | 83.9% (active)
